Compound activity (PubChem BioAssay)
Cardiac RTF inh: cardiac RTF calcium desensitization | P19429+P45379 | IANBD-labeled cardiac RTF, Ca2+ fluorescence | inhibition, % at 7.15 µM | hit rate 0.12% among 340,000 | AID 493244;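 active means inhibition above the mean inhibition of all tested compounds plus 3 SD, cut at about 17% in these data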;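 further: assay run at fixed EC70 calcium of 1.6 mM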
ANO1 block: inhibitors of mouse TMEM16A calcium-activated chloride channel; HEK293 TMEM16A/YFP iodide influx fluorescence, ionomycin; Q8BHY3; AID 588511; normalized B-score (activity score, 25-100; higher = stronger inhibition) at 10 µM; hit rate 1.2% among 310,000;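 active means ratio plate-corrected score three or more library SD toward inhibition, starting fluorescence score within five deviations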;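 further: score derived from kinetic fluorescence span divided by baseline fluorescence per well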
Target sequence (Q8BHY3 whole entry, looked up): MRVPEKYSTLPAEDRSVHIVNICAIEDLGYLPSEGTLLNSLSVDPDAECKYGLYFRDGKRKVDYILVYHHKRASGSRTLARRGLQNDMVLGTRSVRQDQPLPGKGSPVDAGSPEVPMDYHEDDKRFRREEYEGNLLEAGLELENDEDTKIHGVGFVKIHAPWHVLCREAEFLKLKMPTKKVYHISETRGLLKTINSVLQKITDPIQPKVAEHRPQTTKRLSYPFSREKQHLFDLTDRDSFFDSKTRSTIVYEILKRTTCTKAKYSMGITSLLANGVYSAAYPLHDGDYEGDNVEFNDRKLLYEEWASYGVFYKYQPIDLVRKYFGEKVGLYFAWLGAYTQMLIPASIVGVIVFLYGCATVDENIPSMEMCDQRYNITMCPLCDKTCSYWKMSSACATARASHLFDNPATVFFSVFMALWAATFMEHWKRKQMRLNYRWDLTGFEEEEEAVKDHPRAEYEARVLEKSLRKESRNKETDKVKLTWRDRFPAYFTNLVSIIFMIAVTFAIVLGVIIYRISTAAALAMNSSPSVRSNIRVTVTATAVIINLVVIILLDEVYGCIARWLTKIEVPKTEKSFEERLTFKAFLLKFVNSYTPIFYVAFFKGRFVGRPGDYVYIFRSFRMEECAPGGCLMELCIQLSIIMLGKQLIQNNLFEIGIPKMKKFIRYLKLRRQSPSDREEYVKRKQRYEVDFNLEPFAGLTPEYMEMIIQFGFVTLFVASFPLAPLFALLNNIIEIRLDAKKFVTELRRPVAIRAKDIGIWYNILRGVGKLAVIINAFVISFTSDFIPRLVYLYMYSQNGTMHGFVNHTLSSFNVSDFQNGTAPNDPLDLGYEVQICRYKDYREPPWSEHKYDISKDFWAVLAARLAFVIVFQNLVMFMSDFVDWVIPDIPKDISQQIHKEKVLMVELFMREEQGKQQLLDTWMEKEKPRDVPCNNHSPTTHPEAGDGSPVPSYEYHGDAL
RTF Ca sens act: increases calcium sensitivity of human cardiac regulated thin filaments | IANBD-labeled TnC RTF fluorescence at EC20 calcium; 0% EC20 calcium, 100% full calcium | activation, % at 7.2 µM | hit rate 0.24% among 340,000 | AID 493008;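 active means activation above the mean over all tested compounds plus 3 SD, cut at about 30% in these data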;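 further: rise in fluorescence read as greater calcium sensitivity of cardiac thin filaments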
CRFR2-BP antag: blocks CRF-induced signaling of the CRF-BP/CRF-R2 complex; hit rate 0.59% among 350,000; AID 588475; inhibition, % at 11.8 µM; HEK293 CRF-R2/CRF-BP, CRF-induced calcium fluorescence;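 active means inhibition of the ligand-induced calcium signal above about 50% at the single tested concentration, limit read from the data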
CRFBP-R2 agonist: CRF-BP/CRF-R2 complex agonism; HEK293 CRF-R2/CRF-BP, calcium dye fluorescence (FLIPR); percent of saturating CRF peptide response; activation, % at 13.2 µM; hit rate 0.46% among 350,000;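 active means activation of at least 50%, plus an integration ratio under a set limit after plate pattern correction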
TMEM16A act: mouse TMEM16A channel activation, primary screen; hit rate 0.3% among 340,000; AID 623877; HEK293 TMEM16A/YFP-H148Q/I152L, iodide quench fluorescence; stronger effect = lower value; Q8BHY3; B-score at 10 µM;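 active means fluorescence-ratio B-score plate-corrected deviation score at least 3 library SD below zero, with starting fluorescence score within 5 deviations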;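 further: channel opened by trigger with iodide after compound preincubation; score built on the fluorescence ratio of max minus min over baseline; more negative score means more quench and so TMEM16A activation or potentiation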
Each line names hits and unclear results; the compound was inactive in the other large screens; ! = a repeat was not active. Only some compounds are listed: those with a hit (about 2.4% of all), similar ones and a draw of the others.

C/C(N)=C(/C#N)C(=O)COC(=O)CNC(=O)c1ccc(Cl)cc1Cl	none
Cc1ccc(N(C(=O)c2nsc(Cl)c2Cl)C(C(=O)NC2CCCC2)c2ccc(O)cc2)cc1C (stereo not drawn)	CRFR2-BP antag 88
Cc1cc(C)cc(OCC(=O)N2N=C(C(F)(F)F)CC2(O)C(C)(C)C)c1 (stereo not drawn)	ANO1 block 100
Cc1nnc2c3ccccc3c(-c3cccs3)nn12	none
CCN(CCn1cccn1)Cc1cn[nH]c1-c1cccc2ccccc12	TMEM16A act -6.24
CCN1CCN(C(=O)c2cc3ccc(OC)cc3[nH]2)CC1	none
O=S(=O)(c1ccc(NC(=S)NN=C2CCCCC2)cc1)N1CCOCC1	none
Cc1cccc(NS(=O)(=O)c2cccc(C(=O)N3CCC3)c2)c1	none (no result: ANO1 block)
CC(=O)Nc1ccc([N+](=O)[O-])cn1	none
Cc1ccc(NC(=O)c2cc3ccccc3oc2=N)cc1	none
O=C1Nc2ccccc2C(=O)N2[C@H](c3cccc(Br)c3)[C@@H]3C(=O)N(Cc4ccccc4)C(=O)[C@@H]3[C@H]12	TMEM16A act -7.1
Cc1ccc(CS(=O)(=O)Cc2ccc(C(=O)NCCCN3CC(C)CC(C)C3)o2)cc1 (stereo not drawn)	none
COc1ccc(/C=N/N(C(C)=O)c2nc(-c3ccc(C)cc3)cs2)cc1	TMEM16A act -7.2
COCCn1c(C)cc(C(=O)CSc2ccc(NC(C)=O)cc2)c1C	CRFBP-R2 agonist 62
COc1ccc2c(Cl)c(C(=O)N/N=C3\CCCC(=O)C3)sc2c1	RTF Ca sens act 41, CRFBP-R2 agonist 79
Cc1cccc(C)c1NC(=O)COC(=O)c1c2c(nc3ccccc13)/C(=C\c1ccc3c(c1)OCO3)CCC2	CRFBP-R2 agonist 95
Cc1noc(C)c1CSCC(=O)N1CCN(c2ccc([N+](=O)[O-])cc2)CC1	ANO1 block 25
CC(C)[C@H](NC(=O)c1ccc(C(C)(C)C)cc1)C(=O)N1CCN(Cc2ccc3c(c2)OCO3)CC1	none (no result: ANO1 block)
CC1CCc2c(C(=O)Nc3ccc(N4CCOCC4)cc3)csc2C1 (stereo not drawn)	none
COc1ccc(C(=O)Cn2cnc3ccccc3c2=O)c(OC)c1	CRFBP-R2 agonist 54.1
Cc1ccc(S(=O)(=O)NNC(=O)Cc2cccn2C)cc1	none
COc1cccc(N2C(=NC(=O)c3ccccc3)SC3CS(=O)(=O)CC32)c1 (stereo not drawn)	none
Cc1ccc(C(C)C)cc1OCCCCN1CCCC1	none
Cc1ccc(S(=O)(=O)N(CC(=O)N2CCOCC2)c2ccccc2F)cc1	none
CC(=O)c1ccc(S(=O)(=O)N2CCC(NC(=O)Nc3cccc(F)c3)CC2)cc1	TMEM16A act -7.89
O=C(NCc1ccc2c(c1)OCO2)c1c(F)c(F)c(F)c(F)c1F	CRFR2-BP antag 61
CC(=O)c1ccc(N2CCN(C(=O)CCS(=O)(=O)c3ccc4c(c3)CCN4C(C)=O)CC2)cc1	CRFR2-BP antag 80
CCC(=O)N=c1sc2c(OC)ccc(OC)c2n1C	none
CCOC(=O)C1=C(C)Nc2nnnn2C1c1cccnc1 (stereo not drawn)	none
CCn1cnc2cc(NCc3ccc(Br)cc3)ccc21	CRFBP-R2 agonist 52 (no result: Cardiac RTF inh, RTF Ca sens act, TMEM16A act)
Cc1ccc(N(CC(=O)N/N=C/c2cccc(Br)c2)S(C)(=O)=O)cc1	none
CC(C)Cc1ccc(CN2CCCC(NC(=O)c3cnc4ccccn4c3=O)C2)cc1 (stereo not drawn)	ANO1 block 25
COC(=O)c1ccc2[nH]c(C)cc(=O)c2c1	none
CCOC(=O)c1c(C(F)(F)C(F)(F)C(F)(F)C(F)(F)F)n[nH]c1C	CRFR2-BP antag 54
CCOc1ccc(NS(=O)(=O)c2cc(OC)ccc2OC)cc1	none
CN(C)c1ccc(/C=C2\CCC/C(=C\c3ccccc3)C2=O)cc1	RTF Ca sens act 84
CCOC(=O)N1CCN(C(=O)CSc2nnc(CNC(=O)c3ccccc3F)o2)CC1	CRFR2-BP antag 57
Cc1cc(C(=O)N2CCCC(C(=O)c3ccc4ccccc4c3)C2)nn1C (stereo not drawn)	none
COc1ccccc1/C=C1\SC(=S)N(CCC(=O)NCCc2ccc(O)cc2)C1=O	none
CCN(CC)c1ccc2c(c1)oc(=O)c1c(Cl)cc(=O)oc12	RTF Ca sens act 200, CRFBP-R2 agonist 223
CCN1C(=O)C(CC(=O)Nc2ccc(OC)cc2)N(Cc2ccc3c(c2)OCO3)C1=S (stereo not drawn)	none
O=C1Nc2ccc(Br)cc2/C1=C/c1ccc(C(=O)O)cc1	none (no result: Cardiac RTF inh, RTF Ca sens act, CRFR2-BP antag, CRFBP-R2 agonist, TMEM16A act)
Clc1ccc(C2=CC(c3ccco3)n3ncnc3N2)cc1 (stereo not drawn)	RTF Ca sens act 217, CRFBP-R2 agonist 349
Cc1ccc(S(=O)(=O)NC(=O)c2ccc(-c3ccc(C)c4ccccc34)o2)cc1	ANO1 block 25
Cc1ccc(S(=O)(=O)N2CCC(C(=O)NNC(=O)c3ccc(F)cc3)CC2)cc1	none
CCCCOc1ccc(/C=C(\C#N)C(=O)NC2CC2)cc1	none (no result: Cardiac RTF inh, RTF Ca sens act)
Cc1oc(/N=C/c2ccccc2)c(C#N)c1C	none
Nc1ccc(/C=C/C(=O)c2cccs2)cc1	CRFBP-R2 agonist 102.5, TMEM16A act -5.74
C/C=C/c1ccc(OCC(=O)N(CCOC)c2c(N)n(CCCC)c(=O)[nH]c2=O)c(OC)c1	none
COc1ccc(-c2cc3ccc(OCC(N)=O)cc3oc2=O)cc1OC	ANO1 block 25
CCC(=O)c1cn([C@@H](CCC(OC)OC)CC(=O)OC(C)(C)C)cc1CC	none
CN(C)c1ccc(/C=C2\SC(=O)N(CC(O)Cn3c4ccccc4c4ccccc43)C2=O)cc1 (stereo not drawn)	RTF Ca sens act 55, CRFBP-R2 agonist 96
Cc1cc(C)nc(/N=C(\N)Nc2cccc(OCc3ccccc3)c2)n1	CRFBP-R2 agonist 108
Cc1nn(C)cc1C(C(=O)NC1CCCCC1)N(C(=O)Cc1cccs1)c1ccc(Cl)cc1 (stereo not drawn)	CRFBP-R2 agonist 58
CCN1CCN(CC(O)COc2ccc(Cl)cc2)CC1 (stereo not drawn)	none
O=C(Nc1ccc(-c2noc(-c3ccccc3F)n2)cc1)c1cccs1	none
O=C(NC(=O)c1ccccc1)Nc1ccccn1	none (no result: CRFR2-BP antag, CRFBP-R2 agonist)
COc1cccc(C(=O)OCC(=O)Nc2sc3c(c2C(N)=O)CCC3)c1O	none (no result: ANO1 block)
COc1ccc(-c2cc(C(F)(F)F)c3c(n2)sc2c(O)cc(=O)[nH]c23)c(OC)c1	RTF Ca sens act 38, CRFBP-R2 agonist 80
CS(=O)CC(O)(c1ccc(F)cc1)C1CC1 (stereo not drawn)	none (no result: Cardiac RTF inh, ANO1 block, RTF Ca sens act, TMEM16A act)
CCN(CC)c1ccc(C=Nc2ccccc2)c(O)c1	none
Cc1nccc(-c2cccc(N/N=C(\C#N)C(=O)c3ccccc3)c2)n1	ANO1 block 100
